The text below walks through data of PubChem BioAssay (NCATS).

Several values for one entry are separate records, joined by “and”; a condition that tells them apart may be missing. Equal entries are not always repeated. Inconclusive results are not listed. Activity calls are given as the source filed them. Unless noted, calls follow the shape of the dose curve; as a rule, active = well fitted curve in the direction sought with a large enough effect; inconclusive = small, poorly fitted or top-dose-only effect, or another doubt; inactive = no such curve, though single readings can be large; an effect the other way counts as inactive or inconclusive.

Assay [1] can be described thus: Validation of Assay for Modulators of Lamin A Splicing (AID 1459; active = well fitted curve in the direction sought with a large enough effect in the signal ratio; the % refers to the signal ratio;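 also: cells exposed to compound for two days before reading; 0% is about no effect; ratio rise marks activators and ratio drop marks inhibitors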). In outline: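 HeLa S3 lamin A-EGFP/DsRed2 stable clone, 600 cells/well, Opti-MEM 2% FBS; compounds by pin tool; 48 hrs, 37 °C/5% CO2; Acumen 488 nm scan, objects 10-100 um; GFP/RFP intensity ratio.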
Assay [2] in a line: qHTS Assay for Lipid Storage Modulators (AID 1519; calls by dose curve; as to activity change, negative = inhibition: % is scaled to controls: 0 for no effect and ±100 for the full control effect). To be noted: Drosophila S3 cells, BODIPY lipid droplet/cell ratio, laser cytometry, cells loaded with oleic acid; for activity change, negative = inhibition: at 57.5 µM (top of the series). In outline: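 Cells seeded at 5,000 per well were treated with compounds over a concentration series and loaded with oleic acid (400 uM, as added). Lipid droplet fluorescence (488 nm excitation, 500-530 nm channel) was read by laser-scanning cytometry and normalized to 20 uM Triacsin C.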
(In general: qHTS replaces the single test concentration by a dilution series.)

Assay [3] addresses DNA repair nuclease/redox regulator APEX1 (Homo sapiens) (UniProt P27695). Kind of assay: qHTS Validation Assay for Inhibitors of the Human Apurinic/apyrimidinic Endonuclease 1 (APE1) (AID 1705;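 also: TAMRA fluorescence gain over two minutes as APE1 cuts a quenched THF abasic duplex; % is scaled to controls: 0 for no effect and ±100 for the full control effect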). In outline: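 qHTS, 1536-well. APE1 + cpd 15 min RT → 50 nM TAMRA/BHQ-2 THF-abasic dsDNA substrate → kinetic fluorescence, 3 reads/60 s; delta(read3−read1) = reaction progress. No-enzyme buffer = negative control.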

Assay [4] can be described thus: Counterscreen for APE1 Inhibitors: Fluorescent Dye Displacement Validation Assay (AID 1707).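 Also: plate controls were ThO with dsDNA and no compound for no effect and ThO without dsDNA for full effect.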 Summed up: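 ThO 250 nM + dsDNA 50 nM (THF abasic site, 5'-TAMRA), Tris-HCl pH7.5/50mM NaCl/2 mM MgCl2/0.01% Tween-20; compounds pin-transferred; ex 480/em 540 nm endpoint. Neutral = no compound; no-DNA ThO wells = negative control.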
In general terms: A counterscreen serves to expose hits that act by an unwanted route or on another target.

Assay [5] in a line: qHTS for differential inhibitors of proliferation of Plasmodium falciparum line 7G8 (AID 1815).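 Also: parasite growth measured after three days of incubation; plate controls were vehicle wells for no effect and reference inhibitor wells for full effect.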
Assay [6] is described as follows: qHTS for differential inhibitors of proliferation of Plasmodium falciparum line GB4 (AID 1816).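 Also: parasite growth measured after 72 h incubation; 0% = vehicle DMSO and -100% = reference inhibitor.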 To be noted: Potency: Plasmodium falciparum GB4 proliferation inhibition.
Assay [7] is described as follows: qHTS for differential inhibitors of proliferation of Plasmodium falciparum line 3D7 (AID 1876).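 Also: parasite growth measured after three days of culture; 0% = vehicle wells and -100% = reference inhibitor wells.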
Assay [8] in a line: qHTS for differential inhibitors of proliferation of Plasmodium falciparum line D10 (AID 1877).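 Also: parasites grown with compound for 72 h before DNA staining; plate controls were vehicle wells for no effect and reference inhibitor wells for full effect.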
Assay [9] in a line: qHTS for differential inhibitors of proliferation of Plasmodium falciparum line Dd2 (AID 1882).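 Also: compound exposure of 72 h on infected erythrocytes; plate controls were DMSO vehicle for no effect and 0.29 µM artemisinin for full effect; nearly all actives have a fitted effect of over 65% in size.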 To be noted: Potency: Plasmodium falciparum Dd2 proliferation inhibition. Summed up: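 SYBR Green I DNA fluorescence read-out, ex 485/em 535 nm. Signals were normalized to 0.29 uM artemisinin and DMSO wells, then corrected using vehicle-only plates flanking each stack. Parasite growth ran 72 h in erythrocytes before lysis.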

Assay [10] is described as follows: qHTS for differential inhibitors of proliferation of Plasmodium falciparum line W2 (AID 1883).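 Also: parasites grown with compound for 72 h before lysis and staining.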 Also: potency is read from the fitted curve at half-maximal effect.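 As to activity change, negative = inhibition: 0% = vehicle wells and -100% = control inhibitor wells.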 To be noted: Potency: Plasmodium falciparum W2 proliferation inhibition.
Assay [11] in a line: qHTS for differential inhibitors of proliferation of Plasmodium falciparum line HB3 (AID 1886).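 Also: parasites grown with compound for 72 h before SYBR Green readout; plate controls were vehicle for no effect and reference inhibitor for full effect.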 To be noted: Potency: Plasmodium falciparum HB3 proliferation inhibition.
The nature of assay [12]: qHTS Assay for Modulators of Human Peripheral Myelin Protein 22 (PMP22) Expression/Activity (AID 1967; active = well fitted curve in the direction sought with a large enough effect in the signal ratio; the % refers to the signal ratio;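 also: 0% = untreated cells and 100% end not stated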). Summed up:
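Luminescence ratio of Pmp22 promoter-driven green luciferase to EF-alpha-driven red luciferase, in engineered mouse MSC80 Schwann cells, served as read-out. Compounds were incubated 24h; untreated cells defined 0% Activity; curves were classified by r2, magnitude and activity.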

The target in assay [13] is Ferritin light chain (Equus caballus) (UniProt P02791). Kind of assay: qHTS Validation Assay for Identification of Novel General Anesthetics (AID 2323). Also: % is scaled to controls: 0 for no effect and ±100 for the full control effect. In outline: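 Fluorescence at 535 nm (excitation 380 nm) reported loss of 1-AMA binding to horse-spleen apoferritin (10 uM) in PBS with 50% saturated 1-aminoanthracene, after 10 min room-temperature incubation with compound; values from Hill fits of normalized response.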

Assay [14] concerns the target ATP-dependent DNA helicase Q1 (Homo sapiens) (UniProt P46063). The experiment in a line: qHTS Validation Assay for Inhibitors of RecQ-Like Dna Helicase 1 (RECQ1) (AID 2353).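 Also: plate controls were DMSO vehicle for no effect and enzyme-free control for full effect.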 Summed up: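 50 nM RECQ1T1 preincubated 15 min with compound in Tris pH 8.0 buffer with MgCl2, DTT, Tween-20 and 2.5 ug/ml poly(dI-dC); started with 200 nM TAMRA/BHQ-2 forked duplex and 2 mM ATP. Unwinding read as fluorescence (525/598 nm), two reads 2 h apart.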

The target of assay [15] is RecQ-like DNA helicase BLM (Homo sapiens) (UniProt P54132). Kind of assay: qHTS Validation Assay for Inhibitors of Bloom's syndrome helicase (BLM) (AID 2364).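 Also: plate controls were DMSO vehicle for no effect and enzyme-free control for full effect.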 In outline: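 50 nM BLM preincubated 15 min at room temperature with compound in pH 8.0 Tris buffer containing 2.5 ug/ml poly(dI-dC); started with 200 nM TAMRA/BHQ-2 forked duplex and 2 mM ATP (final). Unwinding read as TAMRA fluorescence increase, two reads 2 h apart.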

Assay [16] deals with Endonuclease 4 (Escherichia coli (strain K12)) (UniProt P0A6C1). The experiment in a line: Counterscreen for APE1 Inhibitors: qHTS Validation Assay for Inhibitors of Endonuclease IV (AID 1708). Also: % is scaled to controls: 0 for no effect and ±100 for the full control effect. In outline:
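Cleavage of a quenched abasic-site DNA duplex (50 nM, 5'-TAMRA, 3'-BHQ-2) by 2 nM enzyme is followed as fluorescence increase. Compounds are preincubated with enzyme 15 min at room temperature before substrate addition.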

Assay [17] has as its target alpha-glucosidase (Oryza sativa, rice) (UniProt Q653V4). The experiment in a line: Counterscreen for Glucocerebrosidase Inhibitors: qHTS Assay for Rice alpha-Glucosidase at pH 5.0 (AID 997).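 Also: 0% = full activity with enzyme and -100% = basal without enzyme.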 In outline: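 Rice alpha-glucosidase (4 nM final) with 400 uM 4-methylumbelliferyl-alpha-D-glucopyranoside in citrate buffer pH 5.0, 20 min at room temperature, stopped at pH 10; fluorescence 365/440 nm, compounds 0.7 nM–77 uM, AC50 from Hill fits.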

[18] abbreviates: measured here: cell count channel max response.
[19] abbreviates: measured here: lipid channel max response.

Chain of ATP-dependent DNA helicase Q1 (Homo sapiens) (P46063 whole entry, looked up): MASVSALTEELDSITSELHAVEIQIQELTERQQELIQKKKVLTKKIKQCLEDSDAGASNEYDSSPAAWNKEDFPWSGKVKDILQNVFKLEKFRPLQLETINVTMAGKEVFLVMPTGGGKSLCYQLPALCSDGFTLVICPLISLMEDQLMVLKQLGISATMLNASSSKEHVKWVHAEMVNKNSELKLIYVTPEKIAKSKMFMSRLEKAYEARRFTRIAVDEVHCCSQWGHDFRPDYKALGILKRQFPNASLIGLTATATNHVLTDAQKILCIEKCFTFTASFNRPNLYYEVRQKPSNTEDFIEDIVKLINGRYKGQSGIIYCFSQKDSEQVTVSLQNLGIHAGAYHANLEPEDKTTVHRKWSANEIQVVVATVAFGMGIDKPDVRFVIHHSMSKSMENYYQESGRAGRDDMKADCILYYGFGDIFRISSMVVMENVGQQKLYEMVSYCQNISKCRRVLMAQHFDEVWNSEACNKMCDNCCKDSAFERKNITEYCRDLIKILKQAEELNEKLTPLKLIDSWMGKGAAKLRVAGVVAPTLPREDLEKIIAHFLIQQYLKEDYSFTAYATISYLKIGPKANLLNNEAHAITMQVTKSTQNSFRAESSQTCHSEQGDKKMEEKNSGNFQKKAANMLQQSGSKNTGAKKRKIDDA
Chain of Ferritin light chain (Equus caballus) (P02791 2-175 limits assumed): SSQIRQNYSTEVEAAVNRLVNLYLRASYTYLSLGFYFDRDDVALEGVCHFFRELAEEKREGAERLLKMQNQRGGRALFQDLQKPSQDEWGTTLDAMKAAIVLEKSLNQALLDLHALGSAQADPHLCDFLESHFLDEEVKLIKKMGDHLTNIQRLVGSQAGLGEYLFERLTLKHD
Chain of DNA repair nuclease/redox regulator APEX1 (Homo sapiens) (P27695 whole entry, looked up): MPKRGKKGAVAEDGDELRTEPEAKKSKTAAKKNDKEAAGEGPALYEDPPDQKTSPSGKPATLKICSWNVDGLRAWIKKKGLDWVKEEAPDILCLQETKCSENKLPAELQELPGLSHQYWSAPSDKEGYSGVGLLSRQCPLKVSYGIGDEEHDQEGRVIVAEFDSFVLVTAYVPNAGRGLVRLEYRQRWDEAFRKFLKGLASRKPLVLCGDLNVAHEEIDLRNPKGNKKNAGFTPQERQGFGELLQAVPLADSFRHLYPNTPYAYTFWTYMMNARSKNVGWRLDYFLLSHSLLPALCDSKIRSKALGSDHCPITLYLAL
Chain of RecQ-like DNA helicase BLM (Homo sapiens) (P54132 whole entry, looked up): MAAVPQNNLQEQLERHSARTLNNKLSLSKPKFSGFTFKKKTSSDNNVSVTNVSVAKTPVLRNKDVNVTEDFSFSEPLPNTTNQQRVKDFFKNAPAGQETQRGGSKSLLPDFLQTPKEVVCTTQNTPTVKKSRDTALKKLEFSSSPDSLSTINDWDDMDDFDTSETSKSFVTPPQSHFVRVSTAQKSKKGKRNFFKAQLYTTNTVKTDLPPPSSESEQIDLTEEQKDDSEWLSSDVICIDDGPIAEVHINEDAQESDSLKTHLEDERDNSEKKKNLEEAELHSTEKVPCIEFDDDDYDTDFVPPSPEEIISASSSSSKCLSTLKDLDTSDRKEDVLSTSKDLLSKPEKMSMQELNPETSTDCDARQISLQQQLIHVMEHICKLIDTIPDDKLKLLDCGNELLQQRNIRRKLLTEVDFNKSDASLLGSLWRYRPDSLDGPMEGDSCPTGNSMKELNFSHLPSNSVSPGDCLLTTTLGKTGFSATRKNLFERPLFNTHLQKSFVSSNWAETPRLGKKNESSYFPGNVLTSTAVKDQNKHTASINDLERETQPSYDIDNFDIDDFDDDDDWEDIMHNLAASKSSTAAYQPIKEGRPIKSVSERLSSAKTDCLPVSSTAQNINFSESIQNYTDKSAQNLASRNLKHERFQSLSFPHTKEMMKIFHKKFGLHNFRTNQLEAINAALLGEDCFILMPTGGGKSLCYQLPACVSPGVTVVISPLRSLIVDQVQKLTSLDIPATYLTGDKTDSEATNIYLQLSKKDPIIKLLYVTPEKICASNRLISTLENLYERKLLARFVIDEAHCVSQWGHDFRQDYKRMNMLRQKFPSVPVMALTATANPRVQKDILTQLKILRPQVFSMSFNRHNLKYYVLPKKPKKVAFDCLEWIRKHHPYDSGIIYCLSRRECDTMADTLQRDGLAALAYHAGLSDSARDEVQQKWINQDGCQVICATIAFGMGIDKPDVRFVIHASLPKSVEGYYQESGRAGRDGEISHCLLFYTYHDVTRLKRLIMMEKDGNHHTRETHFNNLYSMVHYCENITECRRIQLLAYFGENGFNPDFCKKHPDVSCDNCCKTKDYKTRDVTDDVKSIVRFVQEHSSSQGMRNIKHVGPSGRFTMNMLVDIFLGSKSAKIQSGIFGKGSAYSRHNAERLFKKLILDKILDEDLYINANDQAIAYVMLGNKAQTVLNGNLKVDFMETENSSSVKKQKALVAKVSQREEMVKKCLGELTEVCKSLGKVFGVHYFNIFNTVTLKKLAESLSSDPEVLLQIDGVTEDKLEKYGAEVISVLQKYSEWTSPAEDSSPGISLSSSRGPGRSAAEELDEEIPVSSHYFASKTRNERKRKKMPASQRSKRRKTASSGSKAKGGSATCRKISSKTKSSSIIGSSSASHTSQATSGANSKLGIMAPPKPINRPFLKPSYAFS

For `NCCC1CCCC(CCN)N1` (stereo not drawn), the compound was classed as inactive in [1] and in assay [12]. Moreover, the activity change, negative = inhibition in assay [2] was -3.87% (inactive). The max response in assay [2] (setting [18]) is -16%; in assay [2] (setting [19]), -17.4%. Moreover, the Potency entry in [3], in assay [4], in assay [5], in assay [6], in assay [7] and in assay [8] was “inactive” in each case. Moreover, the Potency result in assay [9], in assay [10], in assay [11], in assay [13], in assay [14] and in assay [15] was “inactive” in each case.

As for `NC1CONC1=O` (stereo not drawn), the compound was classed as inactive in [1] and in assay [12]. In addition, the activity change, negative = inhibition in assay [2] was 9.95% (inactive) and 0.344% (inactive). The max response in [2] (setting [18]) is 9.83% and -1.76%; in [2] (setting [19]), 24% and -1.09%. Also, the Potency result in [3], in [4], in assay [16], in assay [5], in [6] and in assay [7] was “inactive” each time. The Potency result in [8], in assay [9], in assay [10], in [11], in assay [13] and in assay [14] was “inactive” throughout.

In the case of `NC1C=CC=C(C(=O)O)C1` (stereo not drawn), the call in [1] was inactive. Besides, the activity change, negative = inhibition in assay [2] was 2.8% (inactive). In addition, the max response in assay [2] (setting [18]) was 4.79%; in [2] (setting [19]), -17.7%. Also, the Potency result in assay [3], in assay [4], in [16], in assay [5], in assay [6] and in [7] was “inactive” each time. Besides, the Potency result in assay [8], in [9], in assay [10], in assay [11] and in assay [13] was “inactive” each time.

For `O=C(O)[C@H]1NCCC[C@H]1C(=O)O`, the outcome in assay [1] and in assay [12] was inactive. The activity change, negative = inhibition in [2] is -1.57% (inactive). The max response in assay [2] (setting [18]) is -48.8%; in [2] (setting [19]), -48.9%. Besides, the Potency entry in assay [3], in assay [4], in assay [16], in assay [5], in assay [6] and in assay [7] was “inactive” each time. Also, the Potency result in assay [8], in assay [9], in assay [10], in assay [11], in assay [13] and in assay [14] was “inactive” in each case.

As for `O=C(O)c1ccccc1Nc1ccccc1`, the compound was called inactive in [17] and in assay [1]. Further, the activity change, negative = inhibition in assay [2] is 7.05% (inactive) and 0.0171% (inactive). The max response in assay [2] (setting [18]) was 2.57% and -16.2%; in assay [2] (setting [19]), 11.5% and -17.1%. Further, the Potency entry in [3], in [4], in assay [16], in [5], in [6] and in assay [7] was “inactive” throughout. Besides, the Potency entry in [8], in [9], in [10], in assay [11] and in assay [14] was “inactive” each time.

`CN(C)CCC(c1ccc(Br)cc1)c1ccccn1` (stereo not drawn): the compound was classed as inactive in [1] and in assay [12]. Also, the activity change, negative = inhibition in assay [2] was 0.401% (inactive). In addition, the max response was 15.4% in assay [2] (setting [18]) and 17.8% in assay [2] (setting [19]). The Potency entry in [3], in assay [4], in assay [16], in [7], in [8] and in [11] was “inactive” each time. Also, the Potency entry in [13] and in assay [14] was “inactive” each time. Also, in [10], the Potency was 0.891 µM (active).

`Nc1nc2[nH]c(=O)cnc2c(=O)[nH]1`: the compound was classed as inactive in assay [17] and in [1]. In [2], the activity change, negative = inhibition was 0.27% (inactive). For the same compound, the max response in [2] (setting [18]) came out at 60.5%; in assay [2] (setting [19]), 55.1%. Moreover, the Potency result in [3], in [4], in assay [16], in [5], in assay [6] and in assay [7] was “inactive” each time. In addition, the Potency result in assay [8], in assay [9], in assay [10], in assay [11], in assay [14] and in assay [15] was “inactive” throughout.
